An excerpt weighted towards active compounds, which were near 3.9% of everything screened.
HT1080-NT tox: kills 2HG-producing HT-1080-NT fibrosarcoma cells; actives 1.6% (n = 360,000); HT-1080-NT fibrosarcoma viability, CellTiter-Glo ATP luminescence, 48 h; AID 686970; Potency, µM (highest dose often 46.1 µM), for inactives: top-dose activity, negative = less viability, hits mostly cytotoxic;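 note: NT is the 2HG producing partner of a matched IDH1 knockdown line; 0% = DMSO-treated cells and -100% = media-only wells without cells; nearly all actives have a fitted effect of over 55% in size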
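Luminescent CellTiter-Glo readout after 48 hours of compound exposure at 37 degrees C defined viability of HT-1080-NT cells. Activity was normalized to DMSO wells and cell-free media wells; concentration-response curves were fitted and assigned curve classes.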
S2 tox: reduces viability in counter-screen for ATXN expression inhibitors | S2 cells (HEK-293 line with an ATXN2-luciferase reporter) viability, CellTiter-Fluor protease fluorescence, 24 h | Potency, µM (highest dose often 56.7 µM), actives largely listed as cytotoxic | actives 0.49% (n = 400,000); note: nearly all actives have a fitted effect of over 40% in size
TGFb inhibitor: inhibitors of TGF-b signaling | HepG2 CAGA-GFP TGF-b/SMAD3 reporter, GFP fluorescence, 18 h; TGF-beta stimulated, 500 pg/mL final | Potency, µM (highest dose often 46.1 µM), inactives show at the top dose activity, negative = inhibition, hits mostly inhibitors | actives 1.2% (n = 410,000) | AID 588855; note: % is set by controls: 0 for no effect and ±100 for the full control effect; nearly all actives have a fitted effect of over 65% in size
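HEPG2 CAGA-GFP reporter cells (1000/well, DMEM with 1% FBS) received compounds, then recombinant TGF-beta at 500 pg/mL final for 18 hours at 37 degrees C. Per-cell GFP summed per well was normalised to unstimulated and stimulated DMSO controls before curve fitting.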
HT1080 IDH1KD tx: HT-1080 IDH1 knockdown cell toxicity (counter line); HT-1080 IDH1 knockdown viability, ATP luminescence, 48 h; Potency, µM (doses to about 46.1 µM), for the others: at the highest dose activity, negative = toxicity, actives largely listed as cytotoxic; actives 2% (n = 360,000); AID 686971;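 note: 0% = DMSO wells and -100% = cell-free medium wells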
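% activity derives from luminescence (CellTiter-Glo), normalised to DMSO and no-cell wells. HT-1080-IDH1KD cells, 750/well, had 48 h compound exposure at 37 °C.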
HepG2 tox-1: kills HepG2 cells in TGF-b inhibitor counter-screen. HepG2 CAGA-GFP viability, ATP luminescence, 18 h. Potency, µM (top dose mostly 46.1 µM), for the others: top-dose activity change, negative = cytotoxicity, usual class: cytotoxic. actives 0.76% (n = 410,000). AID 588856
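HepG2 CAGA-GFP cells (1000/well, DMEM with 1% FBS) received compound, then TGF-beta at 500 pg/mL final, and were incubated 18 hours at 37 degrees C. Viability was read by CellTiter-Glo luminescence. Media-only wells were set as complete cell-killing and DMSO as no toxicity.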
ATXN2 expr inh: ATXN2 expression inhibition | Potency, µM (highest dose often 57 µM), for inactives: top-dose activity change, negative = inhibition, actives largely listed as inhibitors | actives 0.72% (n = 360,000) | HEK-293 ATXN2-luciferase reporter, luminescence, 24 h; note: % is set by controls: 0 for no effect and ±100 for the full control effect; nearly all actives have a fitted effect of over 55% in size
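qHTS (up to 57 uM final) was run with 24 h compound exposure of reporter cells at 37 °C. Each well was multiplexed: SteadyGlo luminescence measured ATXN2-luciferase expression after a fluorogenic Gly-Phe-AFC viability readout (25 uM final).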
TGFb CAGA inh: confirmation of TGF-b signaling inhibitors in HepG2 reporter cells | shares compounds with TGFb inhibitor | HepG2 CAGA-GFP TGF-b reporter, GFP fluorescence, 18 h; cells stimulated with TGF-beta, 500 pg/mL | Potency, µM (titrated, usually from 46.1 µM), without a hit: at the top dose activity, negative = inhibition, actives largely listed as inhibitors | actives 63% (n = 1,600) | AID 720534; note: % is set by controls: 0 for no effect and ±100 for the full control effect; nearly all actives have a fitted effect of over 65% in size
HepG2 tox-2: toxic to HepG2 cells in TGF-b counterscreen; HepG2 CAGA-GFP viability, ATP luminescence, 18 h; cells stimulated with TGF-beta, 500 pg/mL; shares compounds with TGFb inhibitor; actives 27% (n = 1,600); Potency, µM (doses to about 46.1 µM), for inactives: at the highest dose activity, negative = cytotoxicity, most hits filed as inhibitors; note: % is set by controls: 0 for no effect and ±100 for the full control effect; nearly all actives have a fitted effect of over 70% in size
CCL64 TGFb inh: blocks TGF-b signaling in CCL64 reporter cells; Potency, µM (top dose mostly 46.1 µM), for the others: top-dose activity, negative = inhibition, actives largely listed as inhibitors; shares compounds with TGFb inhibitor; CCL64 CAGA-GFP reporter, TGF-b stimulated, GFP fluorescence, 18 h; actives 41% (n = 1,600); note: nearly all actives have a fitted effect of over 65% in size
COP TGFb inh: validation of TGF-b inhibitors in HepG2 COP promoter reporter; actives 3% (n = 1,600); HepG2 COP-GFP TGF-b reporter, GFP fluorescence, 18 h; cells stimulated by added recombinant TGF-beta; shares compounds with TGFb inhibitor; Potency, µM (top dose mostly 46.1 µM), inactives show at the top dose activity, negative = inhibition, most hits filed as inhibitors; note: nearly all actives have a fitted effect of over 70% in size
An asterisk follows results filed as active; i = inactive; ? = inconclusive; . = no result given; ! = not active in a repeat. Calls come from the whole dose curve; as a rule, active = well fitted curve in the direction sought with a large enough effect; inconclusive = small, poorly fitted or top-dose-only effect, or another doubt; inactive = no such curve, though single readings can be large; an effect the other way counts as inactive or inconclusive. Potency is the fitted concentration of half-maximal effect.

SMILES | HT1080-NT tox | S2 tox | TGFb inhibitor | HT1080 IDH1KD tx | HepG2 tox-1 | ATXN2 expr inh | TGFb CAGA inh | HepG2 tox-2 | CCL64 TGFb inh | COP TGFb inh
Cc1ccccc1-n1c(SCC(=O)NCC2CCCO2)nnc1-c1ccncc1 (stereo unspecified) | 3% | i | -2% | 14% | 6% | 6% | . | . | . | .
C=C[C@H](CC(C)C)N(Cc1ccccc1)S(=O)(=O)N(Cc1ccccc1)[C@H](C=C)CC(C)C | . | . | 0% | . | 10% | . | . | . | . | .
Cc1ccc(NC(=O)COC(=O)c2c(-c3ccccc3)noc2C)cc1 | -16% | i | 1% | -16% | 4% | -19% | . | . | . | .
CCN(CC)C(=O)CSc1nnc2nnc3cc(Cl)ccc3n12 | ? | i | 4µM* | ? | -86% | -21% | 23µM* | 23µM* | ? | ?
Cc1ccc2nc(N3CCN(C(=O)c4ccc(F)cc4)CC3)c(C#N)cc2c1 | -1% | i | 10µM* | -1% | -17% | . | ? | -30% | ? | 1%
Oc1ccc(C[C@H]2CNC(=S)N2CC2CCCN2C[C@H](Cc2ccccc2)N2C[C@H](Cc3ccc(O)cc3)N(CCc3ccccc3)C2=S)cc1 (stereo partly specified) | -20% | ? | 7.9µM* | ? | 2% | ? | 5.8µM* | ? | 9.2µM* | 62%
O=[N+]([O-])c1ccc(NS(=O)(=O)c2ccc(Cl)c(Cl)c2)cc1 | 16µM* | ? | 10µM* | 18µM* | -9% | ? | 10µM* | 7.3µM* | ? | 82%
CC(=NNC(=S)N1CCCC1)c1ccccn1 | ? | ? | ? | ? | -22% | . | ? | ? | ? | -14%
OC(COC(c1ccccc1)c1ccccc1)CN1CCN(c2cccc(Cl)c2)CC1 (stereo unspecified) | -11% | ? | 16µM* | ? | -13% | -12% | 18µM* | ? | ? | 41%
CC(O)(c1cccc(F)c1)c1nc(-c2cc3ccccc3o2)cs1 (stereo unspecified) | ? | ? | ? | ? | -34% | 7% | . | . | . | .
COc1ccc2[nH]c3c(N4CCc5ccccc5C4)ncnc3c2c1 | 2.3µM* | ? | 7.1µM* | 10µM* | -52% | ? | ? | 23µM* | 18µM* | ?
Cc1cccc(N2CCN(C(=O)c3c4c(nc5ccccc35)C(=O)N(C3CCCCC3)C4)CC2)c1C | . | . | 26% | . | 8% | . | . | . | . | .
CC(=O)c1cccc(NC(=O)c2c(-c3ccccc3)c(-c3ccccc3)nn(C)c2=O)c1 | . | . | -19% | . | -3% | . | . | . | . | .
Cc1cc(NC(=O)c2ccc([N+](=O)[O-])o2)ccc1NC(=O)c1ccco1 | 5.2µM* | ? | 7.1µM* | 5.8µM* | -108% | -8% | 4.1µM* | 21µM* | ? | -50%
Cc1ccccc1C(=O)N1CCN(c2ccc(NC(=O)c3ccc([N+](=O)[O-])o3)cc2)CC1 | 1.3µM* | ? | 3.2µM* | 2.6µM* | 1.1µM* | -28% | 6.5µM* | 16µM* | -7% | ?
O=C(/C=C/c1ccc([N+](=O)[O-])cc1)NCc1ccccn1 | -6% | i | 2% | -3% | -15% | 3% | . | . | . | .
COc1cc(O)c(C(CC(=O)N2CCCC2)c2cc(OC)c(OC)c(OC)c2)c(OC)c1 (stereo unspecified) | 11% | i | 31% | 2% | 19% | 9% | 5% | 1% | -13% | -7%
Cc1ccc(C(C)C)c(OCCCN(C)Cc2ccccc2)c1 | -22% | i | ? | ? | -57% | -35% | . | . | . | .
Oc1cc(Nc2cccnc2)cc2cccnc12 | . | ? | ? | . | -57% | ? | . | . | . | .
CCOC(=O)c1c(C)[nH]c(C(=O)N/N=C/c2ccc(Br)cc2)c1C | 0.15µM* | ? | 1.4µM* | 0.092µM* | 0% | -34% | 0.92µM* | -9% | ? | -18%
C[C@]12c3[nH]c4ccc(Cl)cc4c3CCN1C(=O)[C@@H](CC(=O)NCc1cccc(C(F)(F)F)c1)C[C@@H]2C(=O)N1CCOCC1 | -26% | . | 10µM* | ? | -39% | ? | 16µM* | -29% | 15µM* | 54%
O=C(COc1ccc(C(=O)c2ccccc2)cc1)NCc1ccc(F)cc1 | 2.1µM* | ? | ? | 2.3µM* | 5% | -22% | 9.2µM* | -14% | ? | -4%
CCC1=C(CC2NCCc3ccccc32)CC2c3cc(OC)c(OC)cc3CCN2C1 (stereo unspecified) | ? | ? | 2.8µM* | 6.5µM* | -29% | 8.9µM* | 1.5µM* | ? | 5.2µM* | 22%
COC(=O)c1c(NC(NC(=O)C(C)(C)C)C(Cl)(Cl)Cl)sc2c1CCC2 (stereo unspecified) | ? | i | 13µM* | ? | -2% | -6% | 9.2µM* | ? | ? | 53%
CSc1ccc(-c2nc3cccc(C)n3c2Nc2ccc3c(c2)OCO3)cc1 | . | ? | 6% | . | -31% | 5% | . | . | . | .
COc1ccc(CNc2cccc3[nH]c(C(F)(F)F)nc23)cc1OC | 8% | . | 5.6µM* | 28% | -31% | . | ? | -4% | -21% | -9%
Cc1cc(C(=O)NCC2CCC3(CCN(Cc4ccc5ccccc5c4)CC3)O2)n(C)n1 (stereo unspecified) | . | i | . | . | . | . | . | . | . | .

Screening results deposited in PubChem BioAssay by National Center for Advancing Translational Sciences (NCATS).
